Screening data from PubChem.
L3MBTL1 inh: blocks human L3MBTL1; AID 485360; Q9Y468; actives 0.66% (n = 230,000); AlphaScreen L3MBTL1–H3K9me1 peptide binding; Potency, µM (series often up to 57.1 µM), for the others: top-dose activity, negative = inhibition, hits mostly inhibitors; note: nearly all actives have a fitted effect of over 60% in size
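First, the protein-peptide complex forms for 30 min at room temperature (L3MBTL1 50 nM, biotinylated H3K9me1 peptide 75 nM). Next, compounds are pin-transferred and incubated 30 min. Finally, AlphaScreen beads are added and read after 30 min.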
JMJD2E inh: blocks human JMJD2E demethylase activity; B2RXH2; JMJD2E catalytic domain, FDH-coupled NADH fluorescence (FDH is formaldehyde dehydrogenase); Potency, µM (doses to about 57.1 µM), for the others: at the highest dose activity change, negative = inhibition, most hits filed as inhibitors; actives 1.6% (n = 230,000); active = well fitted inhibition curve with a large enough effect, not every such curve was filed as active; inconclusive = small, poorly fitted or top-dose-only effect, or another doubt; inactive = no such curve, though single readings can be large or run the other way;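 note: 0% = wells with enzyme and -100% = buffer wells without enzyme; nearly all actives have a fitted effect of over 50% in size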
Target sequence (B2RXH2 1-337 limits assumed): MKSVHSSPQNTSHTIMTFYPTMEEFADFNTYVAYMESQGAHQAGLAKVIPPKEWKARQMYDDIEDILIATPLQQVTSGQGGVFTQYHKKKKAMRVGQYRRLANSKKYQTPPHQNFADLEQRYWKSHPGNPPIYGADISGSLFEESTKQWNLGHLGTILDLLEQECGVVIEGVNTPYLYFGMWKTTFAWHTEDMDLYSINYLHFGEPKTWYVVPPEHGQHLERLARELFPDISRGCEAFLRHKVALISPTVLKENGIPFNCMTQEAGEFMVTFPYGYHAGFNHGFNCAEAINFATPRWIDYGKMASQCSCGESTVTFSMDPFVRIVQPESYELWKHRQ
BLM helicase inh: Bloom syndrome helicase (human) inhibition; P54132; recombinant BLM DNA unwinding, fluorescence dequenching; Potency, µM (doses to about 56.1 µM), inactives show top-dose activity change, negative = inhibition, hits mostly inhibitors; actives 0.2% (n = 350,000); AID 2528;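 note: plate controls were vehicle for no effect and no enzyme for full effect; nearly all actives have a fitted effect of over 35% in size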
APE1 inh: blocks human APE1 abasic DNA cleavage; AID 2517; Potency, µM (doses to about 65.8 µM), without a hit: top-dose activity change, negative = inhibition, actives largely listed as inhibitors; actives 0.35% (n = 350,000); recombinant APE1, TAMRA/BHQ-2 abasic DNA cleavage fluorescence;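 note: plate controls were vehicle for no effect and reference inhibitor for full effect; nearly all actives have a fitted effect of over 55% in size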
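Compound pre-exposure to 0.75 nM APE1, 15 min at ambient temperature. Reaction initiated with 50 nM TAMRA/BHQ-2 THF substrate, read immediately in kinetic mode, 525 nm excitation, 598 nm emission.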
TDP1 inh: TDP1 (human) enzyme inhibition; Q9NUW8; recombinant TDP1, AlphaScreen DNA substrate cleavage; Potency, µM (series often up to 130 µM), for inactives: at the highest dose activity change, negative = inhibition, usual class: inhibitors; actives 0.28% (n = 350,000); AID 485290; note: nearly all actives have a fitted effect of over 40% in size
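E. coli-derived human Tdp1, 1 nM final. Cpd preinc 15 min RT; substrate 15 nM final, 5 min RT; AS bead mix 10 ug/ml final, 10 min RT. Signal loss = tyrosine-FITC cleavage. No-enzyme wells = max signal.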
RECQ1 inh: inhibitors of human RECQ1 DNA helicase | AID 2549 | actives 0.54% (n = 240,000) | Potency, µM (titrated, usually from 57.3 µM), for the others: top-dose activity, negative = inhibition, actives largely listed as inhibitors | RECQ1 DNA unwinding, red fluorescence kinetic read;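 note: plate controls were vehicle for no effect and no enzyme for full effect; nearly all actives have a fitted effect of over 30% in size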
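RECQ1T1 50 nM; forked duplex (20 bp + 30-nt ss tails) 200 nM, ATP 2 mM final; pH 8.0, 2 mM MgCl2, 2.5 ug/ml poly(dI-dC); 15 min compound preincubation; discontinuous kinetic read over 2 h at RT.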
Active calls of the source: *; i = inactive; ? = inconclusive; · = no result shown; ! = not confirmed by another sample; [ ] = remark or other dose. Only a selection was taken, and hits are over-represented in it overall. Unless noted, calls come from the whole dose curve; as a rule, active = well fitted curve in the direction sought with a large enough effect; inconclusive = small, poorly fitted or top-dose-only effect, or another doubt; inactive = no such curve, though single readings can be large; an effect the other way counts as inactive or inconclusive. Unless noted, % is set by controls: 0 for no effect and ±100 for the full control effect; potency is the fitted concentration of half-maximal effect.

SMILES | L3MBTL1 inh | JMJD2E inh | BLM helicase inh | APE1 inh | TDP1 inh | RECQ1 inh
CC(=O)N[C@@H](CCCNC(=N)N)C(=O)N[C@H](CC1CCCCC1)C(=O)N[C@@H]1CCC2SC[C@@H](C(=O)N[C@H](CCCNC(=N)N)C(=O)N[C@H](Cc3ccc(Cl)cc3)C(N)=O)N2C1=O (some centres undefined) | · | · | -12.9% | -2.1% | 8.9% | -20.2%
C/C(N)=C(/C#N)C(=O)CN1C(=O)NC(Cc2c[nH]c3ccccc23)C1=O (centres undefined) | · | · | -17.5% | 15µM* | · | ·
Cc1cccc(OCC(=O)Nc2ccccc2C(=O)OCc2cc(=O)n3nc(C)sc3n2)c1 | · | · | -3.3% | · | 1.2% | ·
O=c1cc(-c2ccc(O)cc2)oc2cc(O[C@H]3OC(CO)C(O)C(O)C3O)cc(O)c12 (some centres undefined) | · | -9.8% | 5.2% | -7.1% | 11.3%[56.1 µM] | -0.3%
O=C(COC(=O)/C=C/c1ccc(Br)o1)Nc1ccccc1F | ? | -4.3% | -19.7% | ? | 15.8µM* | -17.4%
COc1ccccc1CNC(=O)Cn1cc2c(n1)-c1c(oc(C(=O)N3CCOCC3)c1C)CC2 | · | · | 0.9% | · | -2.6% | ·
C[C@@H]1OC(O[C@H]2[C@H](Oc3cc(O)c4c(=O)c(O)c(-c5ccc(O)cc5)oc4c3)O[C@H](CO)[C@@H](O)[C@@H]2O)[C@H](O)[C@H](O)[C@H]1O (some centres undefined) | · | · | -7.4% | -9.0% | 3.6% | -8.9%
COC/C=C/C1=CC2=CC(=O)C(C)(OC(=O)c3cnc4ccccc4n3)C(=O)C2=CN1c1ccc(CO)cc1 (centres undefined) | 3.16µM* | -8.3%[11.4 µM] | 12.6µM*! | 10.6µM*! | · | -21.4%[11.5 µM]
CCCCC[C@H](O)/C=C/C1=C(CCCCCCC(=O)O)C(=O)CC1 | ? | -8.0% | 29.0% | -9.3% | 11.0% | 10µM*!
CC(C)(C)c1nc(SCC(=O)NCc2ccco2)c2ccccc2n1 | -2.5% | -5.1% | -7.1% | -3.3% | 3.8% | 4.1%
COc1ccc(/C(C)=N/Nc2ccc(C(=O)O)cc2)cc1OC | -1.5% | 6.4% | -4.9% | -2.8% | · | -0.4%
CCOC(=O)CCCNC(=O)N1CCc2nc(-c3ccc(OC)cc3C)c3c(c2C1)CO[C@@H](c1ccccc1)C3 | · | -5.8%[11.4 µM] | -6.5%[12.4 µM] | -2.3%[12.4 µM] | 4.1%[12.3 µM] | i[11.5 µM]
CC1=CC2=C(OC1N(C)C)c1cccc3cccc(c13)C2=O (centres undefined) | · | 20µM* | -6.5% | ? | -2.3% | -28.0%
Cc1ccc(S(=O)(=O)N(C(=O)c2ccncc2)c2ccc(OC(=O)c3ccncc3)c3ccccc23)cc1 | -19.7% | 15.8µM* | -9.3% | -3.1% | 7.9% | 5.2%
NC(=O)/C(=C/c1ccco1)C(N)=S | -23.2% | -8.6% | -17.2% | ? | 10µM* | -26.7%
CCOC(=O)C1=C(C)N(c2ccccc2)C(=O)/C1=C\c1ccc(O)c(OC)c1 | · | 4.47µM* | -1.1% | -2.6% | · | -17.1%
N=C(CC(O)COc1ccccc1-c1ccccc1)N1CCCCC1 (centres undefined) | · | · | -8.8% | 10µM*! | 8.2% | -18.6%
CCOP(=O)(OCC)/C(C#N)=C/c1ccc([N+](=O)[O-])cc1 | 17.0% | 8.91µM* | -4.2% | -3.2% | 8.6% | i
CCN(CC)S(=O)(=O)c1ccc(N/N=C(\C)c2ccc(OC)cc2O)nc1 | · | 31.6µM* | -10.3% | -8.2% | 11.2% | -12.2%
O=C1c2ccccc2C(=O)c2c1cccc2N1CCCC1 | 8.91µM* | 2.9% | -27.2% | 2.7% | 1.8% | 5.0%
Cc1ccc(Cn2c(C(=O)O)c(CNCc3ccc(OC(C)C)cc3)c3ccc(C)cc32)cc1 | · | · | -11.0% | · | 10.3% | ·
O=c1c(O[C@@H]2O[C@H](CO)C(O)C2O)c(-c2ccc(O)c(O)c2)oc2cc(O)cc(O)c12 (some centres undefined) | 14.1µM* | · | · | -32.8% | 3.2% | ·
COCO[C@H]([C@@H](C)C=C(Br)Br)[C@@H](C)COCc1ccc(OC)cc1 | · | · | 1.3% | -0.9% | -6.8% | -9.4%
CC[n+]1ccc(C)c2cc(P(=O)(c3ccccc3)c3ccccc3)ccc21 | · | 25.1µM* | -4.2% | -1.7% | -4.6% | -16.8%
c1nc(NC2CCCCC2)c2[nH]cnc2n1 | -4.1% | 11.1% | -0.2% | 2.1% | 9.1% | -1.8%
CCN(CC)c1ccc(NC(=O)c2cccn2-c2nnc(N3CCCCC3)s2)c(C)c1 | · | · | -3.0% | · | 5.3% | ·
Cc1ccc(OCc2ccoc2C(=O)O)cc1C | ? | 3.8% | -0.3% | ? | 50.1µM* | -11.2%
